How the values were obtained:
[1] = target: T1, Aspartate--tRNA(Asp/Asn) ligase (Mycobacterium tuberculosis (strain ATCC 25618 / H37Rv)) (UniProt P9WFW3); test: Assay for Asp RNA synthetase-1 from Mycobacterium tuberculosis; type: functional; parameters: scale not given: direction of the effect not stated beside the values; details: 30 µM; also: in the data most compounds retested in dose-response had high values
T1 sequence (whole entry): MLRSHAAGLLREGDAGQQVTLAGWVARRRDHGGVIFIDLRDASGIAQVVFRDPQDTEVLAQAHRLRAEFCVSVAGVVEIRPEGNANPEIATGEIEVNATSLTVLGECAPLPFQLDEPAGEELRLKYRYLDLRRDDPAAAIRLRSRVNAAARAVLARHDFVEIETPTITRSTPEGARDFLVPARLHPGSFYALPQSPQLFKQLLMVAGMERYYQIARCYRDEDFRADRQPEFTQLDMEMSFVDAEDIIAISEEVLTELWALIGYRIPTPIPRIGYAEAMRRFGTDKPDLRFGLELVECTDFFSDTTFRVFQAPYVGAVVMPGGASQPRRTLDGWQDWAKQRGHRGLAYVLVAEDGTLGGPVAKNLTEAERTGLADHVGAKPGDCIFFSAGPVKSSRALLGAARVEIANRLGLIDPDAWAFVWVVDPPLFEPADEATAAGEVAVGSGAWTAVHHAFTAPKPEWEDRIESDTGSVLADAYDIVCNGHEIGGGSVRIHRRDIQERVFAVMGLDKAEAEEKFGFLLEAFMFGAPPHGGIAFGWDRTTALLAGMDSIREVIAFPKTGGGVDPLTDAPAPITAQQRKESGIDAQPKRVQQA

[2] = target: Shiga toxin 2 (Escherichia coli O157:H7) (UniProt P09385+P09386); test: E. coli 0.157:H7 Shiga Toxin SOP - stx2 screening assay; type: functional; parameters: scale not given: direction of the effect not stated beside the values; details: 30 µM

Row | Compound | Percent Effect [1] [%] | Percent Effect [2] [%]
1 | COCCc1noc(CN2CCCC(Cn3nc(C)nc3C)C2)n1 (stereo not given) | 12.8 | 22.8
2 | CC(C(=O)NCCCN1CCCCCC1=O)n1cncn1 (stereo not given) | 2.08 | 20
3 | CN(Cc1ccc(F)cc1)CC1(O)CCCN(CC(C)(C)C)C1=O (stereo not given) | -0.167 | 28.1
4 | CN(CCOc1cccc(CNC(=O)C2CC2)c1)C1CCOCC1 | -1.13 | -0.044
5 | Cc1cc(CN(C)C(=O)NCC(C)N2CCc3ccccc32)no1 (stereo not given) | -1.27 | -6.14
6 | COc1ccc(CS(=O)(=O)CC(=O)NCc2ccccc2F)cc1F | 5.03 | -1.34
7 | CC(NCc1ccc(Cl)o1)c1nnc2n1CCCC2 (stereo not given) | -3.67 | -31
8 | O=C(COCc1nc(-c2ccncc2)no1)NC1CCCCC1 | 2.71 | -15.1
9 | Cc1ccc(N2CCCC(NCc3cccc4c3OCCO4)C2)nn1 (stereo not given) | 4.13 | 19
10 | CC(C)c1nccn1C1CCCN(C(=O)c2ccnc(N(C)C)c2)C1 (stereo not given) | 2.16 | -29.7
11 | O=C(CO[C@@H]1CC[C@H]2[C@H]1OCCN2CC1CCOCC1)N1CCCC1 | 0.943 | -4.47
12 | CCOc1cccc2c1OCC(C(=O)NS(=O)(=O)c1ccc(C)s1)=C2 | 4.55 | 2.64
13 | CCc1cnc(CN(C)C2CCN(CCS(C)(=O)=O)C2)o1 (stereo not given) | 0.585 | -7.2
14 | Cn1cc(CC2CCN(C(=O)NCc3cn4ccsc4n3)C2)cn1 (stereo not given) | -4.64 | -8.11
15 | CCS(=O)(=O)CCn1ccc(NC(=O)CCc2cccc(C)c2)n1 | 2.58 | -19.5
16 | CC[C@@H]1N(CC2CC2)CCC[C@]12CCC(=O)N2CCOC | -4.31 | -1.83
17 | O=C(COCc1nc(-c2ccncc2)no1)N1CCCC1 | 15.3 | -21.3
18 | Cc1nc(C2(O)CCCNCC2)sc1CCOc1ccc(Cl)cc1 (stereo not given) | -4 | -45.5
19 | CCOc1ccccc1-c1noc(CN(C)Cc2cnn(C)c2)n1 | 2.13 | -14
20 | CCCn1nc(C)c(CNC(=O)C2COc3c(cccc3OC)C2)c1C (stereo not given) | 0.114 | -6.29
21 | O=C(c1ccncc1)N1CCCn2c(CN3CCCCC3)nnc2C1 | -3.93 | -4.1
22 | Cn1cnc2c1CCN(CCCc1ccccc1)C2 | 1.13 | 1.04
23 | CN(Cc1ncc(C(C)(C)C)o1)C1CCCN(c2cccnn2)C1 (stereo not given) | 0.143 | -9.94
24 | CCN(C)S(=O)(=O)N(CC)Cc1ccc2c(c1)OCO2 | 3.49 | 12.6
25 | Cc1ncc2c(n1)CN(Cc1nnc(Cc3ccccc3)o1)CC2 | 0.379 | -26.9

Row | Compound | Percent Effect [1] [%] | Percent Effect [2] [%]
26 | CS(=O)(=O)c1ccc(NC(=O)NCc2ccc3c(c2)CCC3)cn1 | 1.92 | -9.09
27 | CC(NC(=O)NCc1ccoc1)c1ccc2c(c1)CCC(=O)N2 (stereo not given) | -9.2 | -43.2
28 | CC(=O)c1ccc(N2CCCC(CO)(CCOc3ccccc3)C2)nc1 (stereo not given) | -2.11 | -9.89
29 | Cc1cc(N(C)C)nc(C2(C)CCCN2C(=O)c2cnccn2)n1 (stereo not given) | 1.19 | -0.274
30 | CC(C)CNC(=O)NC(=O)CNc1ccccc1SCC(C)C#N (stereo not given) | -5.03 | 4.99
31 | O=C(C1=CCCC1)N1CCO[C@H]2[C@@H](Oc3ccccn3)CC[C@@H]21 | 0.28 | -1.55
32 | Cc1ccc(-c2ncc(C(=O)NCCNc3ncccn3)s2)c(C)c1 | 7.92 | -13.5
33 | Cc1occc1C(=O)N1CCO[C@H]2[C@@H](Oc3ccccn3)CC[C@@H]21 | -0.28 | -16.2
34 | COCCc1noc(CN2CCCCC2Cn2nc(C)cc2C)n1 (stereo not given) | -0.417 | 1.32
35 | CCn1nccc1CNC(=O)NC1CCCCC1 | 11.6 | -68.7
36 | CNc1nc(CNC(=O)Nc2cccc(F)c2C)cs1 | -2.59 | 17.1
37 | Cc1cccc(C)c1NC(=O)CCNC(=O)c1ccoc1 | -1.5 | 15.3
38 | COc1c(CNCc2cccc(CS(C)(=O)=O)c2)c(C)nn1C | 1.7 | 20.4
39 | CCOc1ccc(CC(CNC(=O)c2ccoc2)C(N)=O)cc1 (stereo not given) | -3.95 | -12.5
40 | Cc1nc(-c2ccc(C(=O)O)cc2)cc(C2CCN(C(C)C)C2)n1 (stereo not given) | 2.34 | -5.82
41 | CCc1nc(C2CCCN2C(=O)CCn2cncn2)no1 (stereo not given) | 3.36 | 5.08
42 | Cc1nc(C)n(CC2CCCN2Cc2ccn(-c3ccccc3)n2)n1 (stereo not given) | 0.0463 | -14.6
43 | COc1ccc(OC)c(Sc2ncccc2C(=O)N(C)CCC#N)c1 | -6.44 | 13.3
44 | CN1[C@@H](C(=O)NCC2CC2)C[C@@H]2CN(Cc3ccco3)C[C@@H]21 | 2.69 | -1.45
45 | CS(=O)(=O)N1Cc2ccccc2C2(CCN(C(=O)c3ccno3)CC2)C1 | 1.46 | -6.76
46 | Cn1nc(C2CN(C(=O)c3cscn3)C2)c2nccnc21 | 2.04 | 8.15
47 | Cc1oc(-c2ccco2)nc1CC(=O)N1CCC(C(O)C(F)(F)F)CC1 (stereo not given) | -5.79 | 4.07
48 | CCc1nc(CC(=O)N2CCn3c(nnc3C(F)(F)F)C2)cs1 | 1.3 | 17.9
49 | CCN(CC)C(=O)Nc1cc2c(cc1SC)OCCO2 | -1.51 | 12
50 | O=C(c1ccc(Br)s1)N1CCN(Cc2ccc(OC(F)(F)F)cc2)CC1 | -3.13 | -21.7
